Compound activity deposited in PubChem BioAssay by National Center for Advancing Translational Sciences (NCATS).
LASV entry inh = Lassa virus entry inhibition. Lassa virus pseudotype entry inhibition, cell reporter. Potency, µM (titrated, usually from 37.9 µM), without a hit: at the highest dose activity change, negative = inhibition, usual class: inhibitors. actives 1.2% (n = 300,000). AID 540256; calls by dose curve; tested in HEK293 cells; note: nearly all actives have a fitted effect of over 50% in size
Vaccinia mCherry = vaccinia inhibition (mCherry reporter). Vaccinia virus mCherry reporter infection, fluorescence. Potency, µM (titrated, usually from 36.5 µM), for inactives: top-dose activity change, negative = inhibition, usual class: inhibitors. actives 0.63% (n = 310,000). AID 720579; calls by dose curve; tested in A549 cells; note: nearly all actives have a fitted effect of over 35% in size
HCV inhibitor = blocks hepatitis C virus. Potency, µM (series often up to 41.8 µM), inactives show top-dose activity change, negative = inhibition, most hits filed as inhibitors. Huh7.5.1 HCVcc-Cre infection, luciferase reporter, 44 h. actives 3.4% (n = 340,000); active = well fitted inhibition curve with a large enough effect; inconclusive = small, poorly fitted or top-dose-only effect, or another doubt; inactive = no such curve, though single readings can be large or run the other way
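1,000 cells/well; 4 h culture; + compound; + HCVcc-Cre (~0.5 moi); 44 h; luciferase substrate, RT 15 min; read 15 sec.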
Vaccinia Venus = vaccinia inhibition (Venus reporter); Potency, µM (titrated, usually from 36.5 µM), for inactives: at the highest dose activity change, negative = inhibition, most hits filed as inhibitors; actives 0.46% (n = 330,000); AID 720580; Vaccinia virus Venus reporter expression, fluorescence; calls by dose curve; tested in A549 cells; note: nearly all actives have a fitted effect of over 30% in size
MARV entry inh = blocks Marburg virus binding to or entry into cells; Marburg virus pseudotyped entry inhibition, cell reporter; Potency, µM (highest dose often 37.8 µM), without a hit: top-dose activity change, negative = inhibition, hits mostly inhibitors; actives 1.8% (n = 300,000); calls by dose curve; tested in HEK293 cells
* marks the source's active call; other numbers are inactive results; i = inactive; u = inconclusive; x = no result shown; [ ] = remark or other dose. Only some compounds are listed: those with a hit (about 4.6% of all), similar ones and a draw of the others. % is set by controls: 0 for no effect and ±100 for the full control effect; potency is the fitted concentration of half-maximal effect.

SMILES | LASV entry inh | Vaccinia mCherry | HCV inhibitor | Vaccinia Venus | MARV entry inh
COc1cc(CNC(C)(C)CO)cc(Br)c1OCc1ccccc1 | u | -13% | -19% | -12% | u
COc1ccc(C/C(N)=N/OC(=O)c2ccc(Cl)cc2)cc1 | u | i | -1% | -4% | -19%[46.1 µM]
COc1ccc(C(=O)N2CCN(c3ccc(NC(=O)c4cccnc4)cc3)CC2)cc1 | 9% | -8% | -25% | -10% | -3%
O=C(NCc1ccccc1)c1ccc(CN2CCC(Cc3ccccc3)CC2)cc1 | x | x | 10µM* | x | x
CCCC(=O)Nc1ccc(-c2nc3cc(C)ccc3o2)cc1 | u | -5% | 11µM* | -7% | -29%[46.1 µM]
CC(C)[C@H](NC(=O)N1c2ccccc2NC(=O)[C@@H]1C(C)C)C(=O)N[C@@H](Cc1ccccc1)C(=O)O | x | -8% | 16% | -4% | x
C[C@@H]1C=CC(=O)O[C@@H]1c1ccc(Cl)cc1 | x | u | -17% | 3.5µM* | x
CCOC(=O)c1c(NC(=O)COC(=O)Cn2cnc3ccccc32)sc(C)c1C | 17% | 10µM* | u | u | -8%
Cc1ccc(C)c(OCc2ccc(C(=O)Nc3ccc([N+](=O)[O-])cn3)o2)c1 | x | x | 2.5µM* | x | x
Cc1ccc(NC(=O)Cn2c(=O)n(Cc3ccc4c(c3)OCO4)c(=O)c3ccc(C(=O)NC4CCCCC4)cc32)cc1 | 0%[46.1 µM] | -7% | x | -7% | 12%[46.1 µM]
CCOc1ccc(C(=O)c2cn(CC(=O)Nc3ccc(Cl)cc3)c3cc4c(cc3c2=O)OCCO4)cc1 | -8%[46.1 µM] | -29% | x | -23% | 18%[46.1 µM]
CCOC(=O)c1c(NC(=O)c2ccccc2Cl)sc2c1CCc1ccccc1-2 | -10% | -13% | 7.9µM* | -4% | 12%
Nc1nc(Nc2ccccc2)sc1C(=O)c1ccccc1 | u | u | u | 28µM* | -16%[46.1 µM]
CCC(NC(=S)NCc1ccc(F)cc1)c1ccc(C)cc1 (configuration not stated) | u | -24% | -16% | -8% | 10µM*
CC(C)c1ccc(C(=O)C[N+]2(C)CCOCC2)cc1 | x | i | x | -16% | x
COc1ccc(CCC(=O)NO)cc1 | x | -8% | x | -14% | x
Cc1ccccc1-n1cnc2c(sc3nc(N4CCOCC4)c4c(c32)CCCC4)c1=O | u | i[7.34 µM] | 18µM* | 2%[7.34 µM] | u
Cc1ccc2c(c1)c(N=NC(N)=S)c(O)n2Cc1ccccc1 | -14% | 0.89µM* | 0% | 1µM* | u
CCc1cccc(C)c1NC(=O)C(C)Sc1nc2c(c(=O)[nH]1)CCCC2 (configuration not stated) | 17%[46.1 µM] | 8% | x | -2% | 5%[46.1 µM]
C(=N\Nc1nc(-c2ccccc2)cs1)/c1cccs1 | u | -14% | 10µM* | -13% | u
O=C(Cn1ncc(Cl)c(Cl)c1=O)NC(=O)NC1CCCCC1 | u | -35% | 0.63µM* | u | 11µM*
O=C(CSc1ncnc2sc3c(c12)CCCCC3)NCc1ccco1 | u | -29% | 11µM* | -22% | u
COCCCNC(=S)N1CCCN(c2nc3cc(C)ccc3cc2C#N)CC1 | u | x | u | x | -15%
CC(=O)Nc1ccc(CCNC(=O)c2ccc3ccccc3c2O)cc1 | 1µM* | i | u | 13% | u
COc1ccc(Cl)cc1NC(=O)N1CCN(Cc2cc(=O)n3nc(-c4ccccc4)sc3n2)CC1 | 9%[46.1 µM] | 2% | x | -12% | x
SMILES | LASV entry inh | Vaccinia mCherry | HCV inhibitor | Vaccinia Venus | MARV entry inh
CCCCCCN1CCN(C2CN(Cc3ccc(C)cc3)S(=O)(=O)C2)CC1 (configuration not stated) | 6.3µM* | 4% | x | -4% | x
O=C(CSc1nnc(-c2ccncc2)n1Cc1ccco1)Nc1nc(-c2ccccc2)cs1 | -20% | -10% | 10µM* | -30% | u
COc1ccc(C(=O)NNC(=S)NC(=O)/C=C/c2cccs2)cc1 | -18%[46.1 µM] | -15% | u | -4% | 7%[46.1 µM]
C=CCNCC(=O)Nc1sc2c(c1C(=O)Nc1ccc(OC)cc1OC)CCC2 | x | x | 10µM* | x | x
CCc1ccc(N(C2C=CS(=O)(=O)C2)S(=O)(=O)c2ccccc2)cc1 (configuration not stated) | -14% | -27% | 7% | -22% | -21%
O=[N+]([O-])c1ccc(-c2cc3ccccc3[nH]2)cc1 | x | 6% | x | -8% | x
COc1ccc(CNC(=O)COC(=O)c2n[nH]c3ccccc23)cc1OC | u | x | 10µM* | x | u
CCOc1ccc(NC(=O)CSc2ncc3c(n2)-c2ccccc2N(Cc2ccccc2C)S3(=O)=O)cc1 | u | -1% | x | 9% | x
COC(=O)C1CCN(Cc2ccc3c(c2)CN(C(=O)c2cc4cc(F)ccc4[nH]2)CCO3)CC1 | x | -5% | x | 1% | x
O=C(NC1CCCCC1)N1CCN(C(c2ccccc2)c2ccccc2)CC1 | 13µM* | -11% | u | -15% | u
COc1ccc(-c2nn3c(=O)cc(CN4CCN(C(=O)Nc5cc(C)ccc5C)CC4)nc3s2)cc1 | u | -21% | x | -18% | x
Cc1ccc(-c2csc(NC(=O)CSc3nnc4c(n3)[nH]c3ccccc34)n2)cc1 | 3.2µM* | u | -27% | u | u
COc1cccc(OC)c1C(=O)Nc1cc(C)nn1-c1nc2ccccc2[nH]1 | 11µM* | -14% | 11µM* | 1% | u
CCOC(=O)c1ccc2nc(NC(=O)c3ccco3)sc2c1 | u | -2% | -10% | -16% | u
O=c1[nH]c(C2CCN(S(=O)(=O)/C=C/c3ccccc3)CC2)nc2c1nnn2Cc1ccc(F)cc1 | u | u | -17% | -23% | 7.9µM*
C[N+]1(CC(=O)c2ccc(Cl)cc2)CCOCC1 | x | -10% | x | -4% | x
CC1(C2CCN(Cc3c[nH]c4ccccc34)CC2)NC(=O)N(CCN2CCOCC2)C1=O (configuration not stated) | x | -12% | x | -1% | x
O=S(=O)(c1cccc(F)c1)N1CCC(c2nc3ccccc3s2)CC1 | -4%[46.1 µM] | 2% | x | -13% | 6%[46.1 µM]
CCCC1=Nc2cc(C(=O)NCCCOC(C)C)ccc2Sc2ccccc21 | 6.5µM* | x | u | x | u
CC(=O)c1ccc2c(c1)C1C(Cl)C(Sc3ccccc3[N+](=O)[O-])CC1C(c1ccccc1[N+](=O)[O-])N2 (configuration not stated) | u | -16% | 2.2µM* | -23% | u
O=C(CN1Cc2ccccc2OC(c2ccsc2)C1)NCC1OCCc2ccccc21 (configuration not stated) | x | 0% | x | 0% | x
CCOC(=O)c1cc(NC(=O)c2ccccc2)c(=O)n2c1oc1ccccc12 | x | 10µM* | 7% | 7.9µM* | x
CNCCCC12CCC(c3ccccc31)c1ccccc12 | 16µM* | u | u | -25% | 4.6µM*
OCCN1CCN(c2ncnc3sc(-c4ccccc4)cc23)CC1 | u | -17% | u | -21% | u
O=C(c1cccnc1)C1CCCN(Cc2ccc3c(c2)CN(C(=O)c2cccc(Cl)c2)CCO3)C1 (configuration not stated) | x | -14% | x | -16% | x
SMILES | LASV entry inh | Vaccinia mCherry | HCV inhibitor | Vaccinia Venus | MARV entry inh
CC(C)C(=O)Nc1c(-c2ccccc2)c(=O)c2ccccc2n1C | -16% | i | 9% | -6% | -4%[46.1 µM]
Cc1ccc(-n2nc3c(N4CCC(C(=O)NC(C)c5ccccc5)CC4)nnc(C)c3c2C)cc1 (configuration not stated) | -20%[46.1 µM] | -6% | x | -26% | x
Cc1ccc(NC(=O)c2c(C)oc3ccc(O)c(CN4CCCCCC4)c23)cc1 | u | -6%[7.34 µM] | x | -5%[7.34 µM] | u
COC(=O)C1=C(C(=O)OC)[C@@H]2Nc3ccccc3[C@@]23C[C@@H](C(=O)OC)N(C(=O)NC2CCCC2)C3=N1 | x | x | x | x | -4%[14.2 µM]
O=C(Nc1ccc(N2CCOCC2)cc1)c1cnccn1 | 2.2µM* | 15% | -4% | -5% | u
CC(=NNC(N)=S)c1ccc2cc3c(cc2c1)OCO3 | x | u | x | 2µM* | x
